Drawing on PubChem BioAssay (Tox21), this text covers Potency, activity change, positive = activation and outcome for seven compounds.

Values without a mark were called inactive. Inconclusive results are not listed. Activity calls are given as the source filed them. Unless noted, the call rests on the fitted dose curve; in most records, active means well fitted curve in the direction sought with a large enough effect in the repeat runs; inconclusive means weak or mixed curves; inactive means no such curve, though single readings can be large; an effect the other way counts as inactive or inconclusive.

Assay [1] in a line: qHTS assay to identify small molecule antagonists of the estrogen related receptor (ERR) signaling pathway from Tox21 library - cell viability counter screen (AID 1224834). Further: nearly all actives have a fitted effect of over 30% in size. Summed up: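 ERR cells, 2,000/well; 6 h settle at 37 C/5% CO2; pin-tool compound transfer in DMSO; 17.5 h at 37 C; CellTiter-Fluor, 30 min; fluorescence intensity.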
In general terms: In qHTS, concentration-response curves come from the screen itself.

In assay [2] the target is Luciferin 4-monooxygenase (Photinus pyralis) (UniProt P08659). Briefly: qHTS assay to identify small molecule inhibitors of firefly luciferase (AID 1224835). Further: nearly all actives have a fitted effect of over 25% in size. Further: potency means the concentration at half of the fitted maximal effect. The essentials: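 Inhibition of purified Photinus luciferase is measured by luminescence. Substrate levels (D-luciferin, ATP) sit at their KM values. Each compound is tested in a concentration series.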
Assay [3] is described as follows: qHTS assay to identify small molecule agonists of the constitutive androstane receptor (CAR) signaling pathway - cell viability counter screen (AID 1224836). Further: nearly all actives have a fitted effect of over 45% in size. Summed up:
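Cell viability multiplexed with the CAR agonist screen: CellTiter-Fluor fluorescence after 23 hr at 37 C. HepG2-CYP2B6-hCAR cells got compounds at 15 concentrations with PK11195 at 0.75 uM final.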

Assay [4] is described as follows: qHTS assay to identify small molecule antagonists of the constitutive androstane receptor (CAR) signaling pathway - cell viability counter screen (AID 1224837). Further: nearly all actives have a fitted effect of over 45% in size. The essentials: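 Viability was measured with CellTiter-Fluor in a HepG2 line carrying stably transfected hCAR and a CYP2B6-2.2kb construct. Cells were exposed for 23 hr at 37 C to 15 compound concentrations with 50 nM CITCO as agonist.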

The target in assay [5] is Nuclear receptor subfamily 1 group I member 3 (Homo sapiens) (UniProt Q14994). Briefly: qHTS assay to identify small molecule antagonists of the constitutive androstane receptor (CAR) signaling pathway (AID 1224838).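 Further: HepG2 cells stably expressing hCAR with CYP2B6 luciferase reporter stimulated by CITCO; nearly all actives have a fitted effect of over 40% in size.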 The essentials: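 Antagonist mode used CITCO at a final 50 nM to activate CAR in human hepatoma HepG2 cells carrying stable hCAR and a 2.2 kb CYP2B6 promoter-luciferase construct. Compounds were tested at 15 concentrations over 24 h, with luminescence as the end point.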

Assay [6] shares this target. Briefly: qHTS assay to identify small molecule agonists of the constitutive androstane receptor (CAR) signaling pathway (AID 1224839). Further: nearly all actives have a fitted effect of over 15% in size. Further: potency means the concentration at half of the fitted maximal effect. The essentials: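 Luminescent ONE-Glo read-out after 24 hr, 37 C exposure of double-stable HepG2-CYP2B6-hCAR reporter cells to a 15-point compound series, in the presence of 0.75 uM PK11195 (final).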
The nature of assay [7]: qHTS assay to identify small molecule antagonists of the estrogen related receptor signaling pathway with the pleiotropic PPARgamma coactivator (PGC) from Tox21 10K library - cell viability counter screen (AID 1224840; active means well fitted cell-killing curve with a large enough effect in the repeat runs, not every such curve was filed as active; further: nearly all actives have a fitted effect of over 40% in size). The essentials: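 Multiplexed viability counter screen in the PGC/ERR cell line: cells treated with DMSO-dissolved compounds for 17.5 hours at 37 C, then viability measured as CellTiter-Fluor fluorescence.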

The nature of assay [8]: qHTS assay to identify small molecule agonists of the estrogen related receptor signaling pathway with the pleiotropic PPARgamma coactivator (PGC) from Tox21 10K library (AID 1224842). Further: nearly all actives have a fitted effect of over 15% in size. Summed up:
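Luminescence from One-Glo (30 min, room temperature) measured after PGC/ERR cells had 18 h at 37 C with pinned compound (23 nL in DMSO). Cells had been seeded at 2,000 per well and pre-incubated 6 h.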

Assay [9] concerns the target Thyrotropin receptor (Homo sapiens) (UniProt P16473). Briefly: qHTS assay to identify small molecule agonists of the thyroid stimulating hormone receptor (TSHR) signaling pathway (AID 1224843; calls by dose curve; further: nearly all actives have a fitted effect of over 45% in size). The essentials:
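A cell-based cAMP HTRF format was run in TSHR-transfected HEK293 cells, 800 per well. Treatment: 30 min, room temperature. Detection: 1 h with labelled cAMP and anti-cAMP cryptate. Concentration-response over 15 points, three replicates.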

Assay [10] is described as follows: qHTS assay to identify small molecule agonists of H2AX (AID 1224845; active means well fitted activation curve with a large enough effect in the signal ratio in the repeat runs, not every such curve was filed as active; the % refers to the signal ratio). Summed up: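 Phospho-H2AX Ser139 measured by HTRF (ex 320 nm; em 665 and 620 nm) after 24 hr antibody incubation. Compounds, 15 concentrations, 0.76% DMSO, were applied to CHO-K1 cells for 3hr at 37C before lysis.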
Assay [11] is described as follows: qHTS assay to identify small molecule agonists of H2AX - cell viability counter screen (AID 1224847; calls by dose curve;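 further: wild-type CHO-K1 cells; top concentration of the series differs between compounds; nearly all actives have a fitted effect of over 30% in size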). Summed up: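 Counter-screen for viability: CellTiter-Glo ATP luminescence read after 3 h compound treatment (15-point titration, 0.76% DMSO final) of CHO-K1 cells at 37C, with 30 min room-temperature reagent incubation.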
Assay [12] can be described thus: qHTS assay to identify small molecule antagonists of the estrogen related receptor (ERR) signaling pathway from Tox21 library (AID 1224848). Further: nearly all actives have a fitted effect of over 50% in size. The essentials:
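ERR cell line, 2,000 cells/well. 6 h settle, then compound (DMSO) added; 18 h at 37 C; ONE-Glo luminescence after 30 min RT.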

Assay [13] is described as follows: qHTS assay to identify small molecule agonists of the estrogen related receptor (ERR) signaling pathway from Tox21 library (AID 1224849; calls by dose curve; further: nearly all actives have a fitted effect of over 15% in size). To be noted: ERR reporter cell line, ONE-Glo luciferase, 18 h; at 92.4 µM (top of the series) unless noted. Summed up:
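Cells carrying the ERR reporter were plated and allowed to settle for 6 h, exposed to library compounds for 18 h at 37 C, then lysed with ONE-Glo and luminescence measured.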

Assay [14] is described as follows: qHTS RealTime-Glo MT Cell Viability Assay in HepG2 cells - 24 hour (AID 1224867). Further: nearly all actives have a fitted effect of over 50% in size. Summed up: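 qHTS, HepG2, 600 cells/well, RealTime-Glo (NanoLuc + prosubstrate) added with cells; 5 h preincubation; DMSO compound addition; 37 C; luminescence at 0/8/16/24/32/40 h.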
Assay [15] can be described thus: qHTS RealTime-Glo MT Cell Viability Assay in HEK293 cells - 32 hour (AID 1224868). Further: top concentration of the series differs between compounds; nearly all actives have a fitted effect of over 50% in size. Summed up:
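Assay medium contained NanoLuc luciferase plus cell-permeant prosubstrate, added with HEK293 cells at 600 cells/well. After 5 h at 37 C/5% CO2 compounds were added; plates stayed at 37 C for 40 h with serial luminescence reads.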

Assay [16] in a line: qHTS assay to identify small molecule antagonists of the estrogen related receptor signaling pathway with the pleiotropic PPARgamma coactivator (PGC) from Tox21 10K library (AID 1224841; call rule not given here; further: actives are mostly falling curves and most rising ones were filed inactive; nearly all actives have a fitted effect of over 50% in size). The essentials:
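Steps: plate 2,000 PGC/ERR cells per well; incubate 6 h at 37 C with 5% CO2; transfer compounds from DMSO stocks by pin tool; incubate 18 h at 37 C; add One-Glo; measure luminescence 30 min later.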

Assay [17] in a line: qHTS assay to identify small molecule agonists of the hypoxia (HIF-1) signaling pathway - cell viability counter screen (AID 1224844; calls by dose curve; further: nearly all actives have a fitted effect of over 50% in size). The essentials:
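Cytotoxicity was measured in parallel with the HRE-driven beta-lactamase readout: after 17 hrs of compound exposure at 37C, HRE-bla ME-180 cells received CellTiter-Glo and luminescence was recorded 30 min later.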

The nature of assay [18]: qHTS assay to identify small molecule agonists of the hypoxia (HIF-1) signaling pathway (AID 1224846; active means well fitted activation curve with a large enough effect in the signal ratio in the repeat runs, not every such curve was filed as active; the % refers to the signal ratio). Summed up: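 Compounds from the Tox21 10K library, dissolved in DMSO, are tested for induction of a hypoxia response element–controlled beta-lactamase reporter in ME-180 cells. Exposure lasts 17 hrs at 37C after a 5 hr settling period, followed by CCF4-AM FRET substrate.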

Assay [19] in a line: A CellTox Green Cytotoxicity Assay to monitor cytotoxicity in HEK293 cells - 0 hour (AID 1224869). Further: nearly all actives have a fitted effect of over 50% in size. The essentials:
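Cells (HEK293, 600/well) and dye reagent are dispensed together. After 5 h at 37 C, 23 nL compound is pinned in. Plates stay at 37 C for 40 h with fluorescence read at 0h, 8h, 16h, 24h, 32h and 40h.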

Assay [20] in a line: qHTS assay to identify small molecule agonists of the estrogen related receptor signaling pathway with the pleiotropic PPARgamma coactivator (PGC) (AID 1224823). Summed up:
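Luminescence readout (One-Glo, 30 min RT) from PGC/ERR cell line treated 18 h at 37 C with pin-tool-delivered DMSO compound solutions; cells plated 6 h before dosing. Quantitative HTS format.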
On the % scale 0 is the no-effect control and ±100 the full control effect.

Sequence of Luciferin 4-monooxygenase (Photinus pyralis) (P08659 whole entry, looked up): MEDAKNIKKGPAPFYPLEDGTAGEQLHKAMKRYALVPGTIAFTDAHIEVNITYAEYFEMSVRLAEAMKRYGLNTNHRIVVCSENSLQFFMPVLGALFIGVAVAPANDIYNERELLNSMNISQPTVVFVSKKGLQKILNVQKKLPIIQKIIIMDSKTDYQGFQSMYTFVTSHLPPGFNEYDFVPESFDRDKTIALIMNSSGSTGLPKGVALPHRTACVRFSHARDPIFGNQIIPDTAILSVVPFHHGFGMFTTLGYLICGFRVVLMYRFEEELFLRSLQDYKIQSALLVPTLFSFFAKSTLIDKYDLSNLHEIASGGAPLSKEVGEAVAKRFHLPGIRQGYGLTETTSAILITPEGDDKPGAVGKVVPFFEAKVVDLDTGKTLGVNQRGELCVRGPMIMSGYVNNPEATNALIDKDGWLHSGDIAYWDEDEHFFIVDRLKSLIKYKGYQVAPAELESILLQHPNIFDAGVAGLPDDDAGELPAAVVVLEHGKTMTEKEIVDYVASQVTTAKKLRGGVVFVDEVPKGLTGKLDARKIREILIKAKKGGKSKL
Sequence of Thyrotropin receptor (Homo sapiens) (P16473 whole entry, looked up): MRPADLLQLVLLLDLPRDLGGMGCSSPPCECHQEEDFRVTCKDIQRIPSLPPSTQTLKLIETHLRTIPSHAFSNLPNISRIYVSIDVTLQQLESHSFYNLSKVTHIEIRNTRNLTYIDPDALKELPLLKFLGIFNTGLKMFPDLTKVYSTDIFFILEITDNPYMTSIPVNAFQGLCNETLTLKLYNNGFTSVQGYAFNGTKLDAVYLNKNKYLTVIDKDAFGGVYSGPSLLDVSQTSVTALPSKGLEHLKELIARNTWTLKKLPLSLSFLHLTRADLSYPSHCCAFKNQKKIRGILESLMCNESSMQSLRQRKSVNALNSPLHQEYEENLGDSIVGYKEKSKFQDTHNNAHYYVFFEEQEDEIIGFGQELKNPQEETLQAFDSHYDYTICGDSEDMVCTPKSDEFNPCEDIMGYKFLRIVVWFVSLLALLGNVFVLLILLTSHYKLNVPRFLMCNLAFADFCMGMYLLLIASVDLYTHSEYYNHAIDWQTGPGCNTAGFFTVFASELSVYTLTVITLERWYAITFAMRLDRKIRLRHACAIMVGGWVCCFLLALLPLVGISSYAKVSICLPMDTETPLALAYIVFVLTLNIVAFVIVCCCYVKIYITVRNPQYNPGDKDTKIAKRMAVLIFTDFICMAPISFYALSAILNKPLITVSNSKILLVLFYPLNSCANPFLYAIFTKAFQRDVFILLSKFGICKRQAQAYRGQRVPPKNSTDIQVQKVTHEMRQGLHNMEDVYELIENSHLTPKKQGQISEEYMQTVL
Sequence of Nuclear receptor subfamily 1 group I member 3 (Homo sapiens) (Q14994 whole entry, looked up): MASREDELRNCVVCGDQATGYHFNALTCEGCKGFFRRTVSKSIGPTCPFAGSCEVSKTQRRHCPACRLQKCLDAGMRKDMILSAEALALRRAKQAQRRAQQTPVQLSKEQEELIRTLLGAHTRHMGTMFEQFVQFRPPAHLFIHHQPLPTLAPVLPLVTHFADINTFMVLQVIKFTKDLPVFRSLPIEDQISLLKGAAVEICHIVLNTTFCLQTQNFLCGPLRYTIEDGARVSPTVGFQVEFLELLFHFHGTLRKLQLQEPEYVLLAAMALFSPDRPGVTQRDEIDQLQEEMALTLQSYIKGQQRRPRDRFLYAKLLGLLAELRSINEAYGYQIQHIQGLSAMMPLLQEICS

Regarding `COc1cc(NC(C)CCCN)c2ncccc2c1` (stereo not drawn), the Potency result in assay [1], in assay [2], in assay [3], in assay [4], in assay [5] and in assay [6] was “inactive” in each case. Moreover, the Potency entry in assay [7], in [8], in assay [9], in assay [10], in [11] and in assay [12] was “inactive” in each case. Further, the Potency result in [14] and in assay [15] was “inactive” in each case. Also, the activity change, positive = activation in [13] is -9.72% [at 42.5 µM].
For the compound `SCCc1cnccn1`, the Potency result in assay [1], in [2], in assay [3], in assay [4], in assay [5] and in [6] was “inactive” throughout. The Potency entry in [7], in [16], in assay [8], in assay [9], in [17] and in assay [10] was “inactive” each time. Further, the Potency entry in assay [11], in [14], in assay [15] and in [19] was “inactive” each time. Besides, the call in [18] was inactive. Also, in assay [13], the activity change, positive = activation was -18.7%.
Regarding `CCC(CO)(CO)[N+](=O)[O-]`, the Potency entry in assay [1], in assay [2], in assay [3], in [4], in assay [5] and in assay [6] was “inactive” each time. For the same compound, the Potency entry in assay [7], in assay [16], in assay [8], in assay [9], in [10] and in assay [11] was “inactive” in each case. The Potency result in [12], in assay [14] and in assay [19] was “inactive” in each case. Besides, the result in assay [18] was inactive. In addition, in assay [13], the activity change, positive = activation was 1.64%.
In the case of `COC1CCC=CO1` (stereo not drawn), the Potency entry in assay [1], in assay [2], in assay [3], in [4], in [5] and in assay [6] was “inactive” each time. Also, the Potency entry in [7], in assay [16], in assay [8], in assay [9], in assay [17] and in [11] was “inactive” each time. Besides, the Potency entry in assay [12], in assay [14], in assay [15] and in [19] was “inactive” throughout. Further, the outcome in assay [18] was inactive. Also, the activity change, positive = activation in assay [13] was 5.99%.
On to `COc1ccc(/C=C/C(=O)c2ccc(OC)cc2OC)cc1`, for which the Potency result in [1], in assay [3], in assay [4], in assay [5], in [7] and in assay [16] was “inactive” each time. The Potency result in assay [8], in [9], in [17], in assay [11], in [14] and in assay [19] was “inactive” throughout. The Potency in assay [2] was 17.4 µM (active); in [6], 21.1 µM (active). In addition, the compound was called inactive in assay [18]. In addition, the activity change, positive = activation in [13] is -32.9% [at 42.5 µM].
`C1CCCCC1`: the Potency entry in assay [1], in assay [2], in [3], in assay [4], in assay [5] and in [6] was “inactive” in each case. The Potency result in [7], in assay [16], in [8], in assay [10], in assay [11] and in assay [12] was “inactive” each time. In addition, the Potency result in assay [14], in assay [15] and in [19] was “inactive” each time. Further, in [18], the result was inactive. For the same compound, the activity change, positive = activation in assay [13] was 7.76%.
For `O=NN(CCCl)C(=O)NCCCl`, the result in assay [20] was inactive. Further, the Potency result in [1], in [2], in assay [3], in assay [4], in assay [5] and in [7] was “inactive” in each case. For the same compound, the Potency result in [16], in [8], in assay [9], in assay [17], in assay [11] and in assay [12] was “inactive” each time. The Potency entry in [14], in assay [15] and in [19] was “inactive” in each case. Further, the activity change, positive = activation in assay [13] was 2.54% [at 42.5 µM].
